Measured values from PubChem BioAssay (Tox21).
Values joined by “and” are separate entries in the source; they are usually repeats but may differ in a detail not shown here. Equal values may be shown once. Records with an inconclusive call do not appear. More than one record can exist for a structure, and the calls need not agree. Active and inactive are the calls of the source. Unless noted, the call rests on the fitted dose curve; in most records, active means well fitted curve in the direction sought with a large enough effect in the repeat runs; inconclusive means weak or mixed curves; inactive means no such curve, though single readings can be large; an effect the other way counts as inactive or inconclusive.

Columns and labels:
[1] = qHTS assay to identify small molecule agonists of the RXR signaling pathway - cell viability counter screen (AID 1159529); further: nearly all actives have a fitted effect of over 50% in size; further: potency means the concentration at half of the fitted maximal effect
Procedure, shortened: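 Cell viability is measured by CellTiter-Glo luminescence, 30 min at room temperature, in wells already read for beta-lactamase. Engineered HEK 293T cells (RXR-alpha-UAS-bla) are dosed 16 hr at 37 C. Tetraoctyl ammonium bromide serves as positive control.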

[2] = qHTS assay to identify small molecule antagonists of the retinoic acid receptor (RAR) signaling pathway (AID 1159552; further: nearly all actives have a fitted effect of over 50% in size)
Procedure, shortened: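 Quantitative HTS in C3RL4 RARE-luciferase reporter cells. Compounds were added with 1 uM (final) retinol; luminescence was read after 6 hr.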

[3] = qHTS assay to identify small molecule agonists of the retinoic acid receptor (RAR) signaling pathway (AID 1159553); conditions: C3RL4 RARE luciferase reporter, agonist, 6 h; activation: at 73.3 µM (top of the series) unless noted; further: potency means the concentration at half of the fitted maximal effect
Procedure, shortened: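 Activation of retinol signaling was monitored via a RARE luciferase reporter in C3RL4 cells. After 6 hr compound treatment at 37 C, detection reagent was added for 30 min at room temperature before luminescence reading.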

[4] = qHTS assay to identify small molecule antagonists of the estrogen related receptor (ERR) signaling pathway from Tox21 library - cell viability counter screen (AID 1224834); further: nearly all actives have a fitted effect of over 30% in size
Procedure, shortened: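 CellTiter-Fluor fluorescence measured; ERR cells; 17.5 h compound incubation at 37 C; 30 min reagent step.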

[5] = molecular target: Luciferin 4-monooxygenase (Photinus pyralis) (UniProt P08659); experiment: qHTS assay to identify small molecule inhibitors of firefly luciferase (AID 1224835); further: nearly all actives have a fitted effect of over 25% in size
Procedure, shortened: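 Biochemical qHTS: compounds run as interplate titrations against purified firefly enzyme, with D-luciferin and ATP each at its KM concentration. Light output recorded by CCD imaging.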

[6] = qHTS assay to identify small molecule agonists of the constitutive androstane receptor (CAR) signaling pathway - cell viability counter screen (AID 1224836); further: nearly all actives have a fitted effect of over 45% in size
Procedure, shortened: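 Counter screen multiplexed with the CAR reporter readout: HepG2 cells co-transfected with hCAR and the CYP2B6-2.2kb construct receive a 15-concentration compound series and 0.75 uM PK11195 (final), then CellTiter-Fluor fluorescence is read after 23 h.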

[7] = qHTS assay to identify small molecule antagonists of the constitutive androstane receptor (CAR) signaling pathway - cell viability counter screen (AID 1224837); further: nearly all actives have a fitted effect of over 45% in size
Procedure, shortened: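 Using CellTiter-Fluor, viability is scored in HepG2 cells stably carrying hCAR and a 2.2kb CYP2B6 reporter after 23 hr compound exposure across 15 concentrations, with CITCO present at 50 nM.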

[8] = molecular target: Nuclear receptor subfamily 1 group I member 3 (Homo sapiens) (UniProt Q14994); experiment: qHTS assay to identify small molecule antagonists of the constitutive androstane receptor (CAR) signaling pathway (AID 1224838);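 further: HepG2 cells stably expressing hCAR with CYP2B6 luciferase reporter stimulated by CITCO; nearly all actives have a fitted effect of over 40% in size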
Procedure, shortened: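 Reporter luminescence was quantified after 24 h exposure of hCAR/CYP2B6-2.2kb double-stable HepG2 cells to compounds at 15 concentrations in the presence of 50 nM CITCO final.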

[9] = molecular target: Nuclear receptor subfamily 1 group I member 3 (Homo sapiens) (UniProt Q14994); experiment: qHTS assay to identify small molecule agonists of the constitutive androstane receptor (CAR) signaling pathway (AID 1224839); further: nearly all actives have a fitted effect of over 15% in size; further: potency means the concentration at half of the fitted maximal effect
Procedure, shortened: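 A 15-concentration quantitative screen uses HepG2 cells co-transfected stably with human CAR and CYP2B6-2.2kb reporter. Treatment lasts 24 h with 0.75 uM PK11195 final present; ONE-Glo luminescence is the signal.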

[10] = qHTS assay to identify small molecule antagonists of the estrogen related receptor signaling pathway with the pleiotropic PPARgamma coactivator (PGC) from Tox21 10K library - cell viability counter screen (AID 1224840; active means well fitted cell-killing curve with a large enough effect in the repeat runs, not every such curve was filed as active; further: nearly all actives have a fitted effect of over 40% in size)
Procedure, shortened: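 Here the PGC/ERR cells serve as a cytotoxicity control: they are exposed to compounds for 17.5 hours at 37 C, and live-cell signal is quantified using CellTiter-Fluor fluorescence.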

[11] = molecular target: Thyrotropin receptor (Homo sapiens) (UniProt P16473); experiment: qHTS assay to identify small molecule agonists of the thyroid stimulating hormone receptor (TSHR) signaling pathway (AID 1224843; calls by dose curve; further: nearly all actives have a fitted effect of over 45% in size; further: potency means the concentration at half of the fitted maximal effect)
Procedure, shortened: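 TSHR-HEK293 cells in agonist mode, 30 min room-temperature step, then cAMP measured by competitive HTRF (cAMP-d2 with anti-cAMP cryptate) after 1 h at room temperature. Tested at 15 concentrations in triplicate.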

[12] = qHTS assay to identify small molecule agonists of the hypoxia (HIF-1) signaling pathway - cell viability counter screen (AID 1224844; calls by dose curve; further: nearly all actives have a fitted effect of over 50% in size)
Procedure, shortened: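 Multiplexed with the HRE beta-lactamase assay, this viability read used CellTiter-Glo luminescence (30 min, RT) on HRE-bla ME-180 cells treated 17 hrs with compounds in 0.5% dialyzed FBS medium.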

[13] = qHTS assay to identify small molecule agonists of H2AX (AID 1224845; active means well fitted activation curve with a large enough effect in the signal ratio in the repeat runs, not every such curve was filed as active; the % refers to the signal ratio)
Procedure, shortened: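 Wild-type CHO-K1 cells, plated overnight, exposed 3hr at 37C to 15 concentrations (0.76% DMSO final). Lysed, then HTRF anti-pH2AX (S139) cryptate and anti-H2AX-d2 antibodies, 24 hr room temperature; 665/620 nm emission read.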

[14] = qHTS assay to identify small molecule agonists of the hypoxia (HIF-1) signaling pathway (AID 1224846; active means well fitted activation curve with a large enough effect in the signal ratio in the repeat runs, not every such curve was filed as active; the % refers to the signal ratio)
Procedure, shortened: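 Hypoxia-pathway activation was scored as increased beta-lactamase from an HRE-controlled reporter in ME-180 cells; plated at 2,000 cells per well with 0.5% dialyzed FBS, they were exposed 17 hrs to compounds and then given CCF4-AM.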

[15] = molecular target: Retinoic acid receptor RXR-alpha (Homo sapiens) (UniProt P19793); experiment: qHTS assay to identify small molecule agonists of the RXR signaling pathway (AID 1159527; calls by dose curve; further: nearly all actives have a fitted effect of over 35% in size; further: potency means the concentration at half of the fitted maximal effect)
Procedure, shortened: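 qHTS of the Tox21 10K library in GeneBLAzer RXR-alpha HEK 293T cells carrying a beta-lactamase reporter […]; 16 hr treatment, 9-cis retinoic acid as agonist control, FRET read-out.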

[16] = qHTS assay to identify small molecule antagonists of the estrogen related receptor signaling pathway with the pleiotropic PPARgamma coactivator (PGC) from Tox21 10K library (AID 1224841; call rule not given here; further: actives are mostly falling curves and most rising ones were filed inactive; nearly all actives have a fitted effect of over 50% in size; further: potency means the concentration at half of the fitted maximal effect)
Procedure, shortened: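 Each well held 2,000 PGC/ERR cells, pre-incubated six hours (37 C, 5% CO2). Test substances in DMSO were added by pin tool and left for 18 h at 37 C before luciferase detection by One-Glo.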

[17] = qHTS assay to identify small molecule agonists of the estrogen related receptor signaling pathway with the pleiotropic PPARgamma coactivator (PGC) from Tox21 10K library (AID 1224842); further: nearly all actives have a fitted effect of over 15% in size
Procedure, shortened: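 PGC/ERR reporter cell line, 2,000 cells per well, incubated 6 h at 37 C before 23 nL compound in DMSO was added. After 18 h at 37 C, One-Glo luminescence read following 30 min at room temperature.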

[18] = qHTS assay to identify small molecule antagonists of the retinoid acid receptor (RAR) signaling pathway - cell viability counter screen (AID 1159551); further: nearly all actives have a fitted effect of over 35% in size
Procedure, shortened: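 Seed C3RL4 cells; next day add compound, then retinol to 1 uM final; incubate 6 h at 37 C; add CellTiter-Glo; read luminescence after 30 min at RT.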

Measured: Potency

Thyrotropin receptor (Homo sapiens), sequence (P16473 whole entry, looked up): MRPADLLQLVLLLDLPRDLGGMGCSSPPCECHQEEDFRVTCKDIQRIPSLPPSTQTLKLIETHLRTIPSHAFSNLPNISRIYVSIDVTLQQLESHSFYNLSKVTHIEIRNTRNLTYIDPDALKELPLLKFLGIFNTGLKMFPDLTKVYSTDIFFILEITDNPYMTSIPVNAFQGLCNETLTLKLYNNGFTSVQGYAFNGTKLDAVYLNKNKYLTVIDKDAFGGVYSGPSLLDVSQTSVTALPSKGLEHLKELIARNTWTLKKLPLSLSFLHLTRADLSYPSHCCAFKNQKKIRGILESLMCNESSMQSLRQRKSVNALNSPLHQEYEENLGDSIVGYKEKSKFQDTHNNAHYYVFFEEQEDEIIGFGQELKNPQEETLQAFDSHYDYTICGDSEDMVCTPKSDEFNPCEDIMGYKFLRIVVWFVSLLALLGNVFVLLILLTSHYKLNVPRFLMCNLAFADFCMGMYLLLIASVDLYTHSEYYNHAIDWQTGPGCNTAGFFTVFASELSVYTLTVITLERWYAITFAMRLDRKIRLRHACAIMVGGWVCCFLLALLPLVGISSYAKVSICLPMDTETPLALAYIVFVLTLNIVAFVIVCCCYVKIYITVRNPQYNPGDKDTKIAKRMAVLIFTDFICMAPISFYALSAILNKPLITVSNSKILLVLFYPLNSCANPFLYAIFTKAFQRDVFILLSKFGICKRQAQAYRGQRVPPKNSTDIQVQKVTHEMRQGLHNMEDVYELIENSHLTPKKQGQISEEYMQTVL
Luciferin 4-monooxygenase (Photinus pyralis), sequence (P08659 whole entry, looked up): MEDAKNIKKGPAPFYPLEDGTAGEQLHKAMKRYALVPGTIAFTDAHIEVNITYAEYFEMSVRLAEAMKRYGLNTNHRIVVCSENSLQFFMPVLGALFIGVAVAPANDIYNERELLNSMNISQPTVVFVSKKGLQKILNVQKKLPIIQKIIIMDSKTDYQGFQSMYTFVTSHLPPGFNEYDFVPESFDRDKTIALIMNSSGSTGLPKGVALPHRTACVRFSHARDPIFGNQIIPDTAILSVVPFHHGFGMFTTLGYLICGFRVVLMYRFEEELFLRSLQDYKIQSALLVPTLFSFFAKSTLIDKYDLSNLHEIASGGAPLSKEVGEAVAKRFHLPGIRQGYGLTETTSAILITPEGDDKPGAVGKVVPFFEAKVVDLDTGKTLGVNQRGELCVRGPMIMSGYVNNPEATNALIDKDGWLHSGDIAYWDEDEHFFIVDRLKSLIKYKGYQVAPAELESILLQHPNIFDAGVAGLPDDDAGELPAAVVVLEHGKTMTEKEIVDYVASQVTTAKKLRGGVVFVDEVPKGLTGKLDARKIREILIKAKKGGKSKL
Nuclear receptor subfamily 1 group I member 3 (Homo sapiens), sequence (Q14994 whole entry, looked up): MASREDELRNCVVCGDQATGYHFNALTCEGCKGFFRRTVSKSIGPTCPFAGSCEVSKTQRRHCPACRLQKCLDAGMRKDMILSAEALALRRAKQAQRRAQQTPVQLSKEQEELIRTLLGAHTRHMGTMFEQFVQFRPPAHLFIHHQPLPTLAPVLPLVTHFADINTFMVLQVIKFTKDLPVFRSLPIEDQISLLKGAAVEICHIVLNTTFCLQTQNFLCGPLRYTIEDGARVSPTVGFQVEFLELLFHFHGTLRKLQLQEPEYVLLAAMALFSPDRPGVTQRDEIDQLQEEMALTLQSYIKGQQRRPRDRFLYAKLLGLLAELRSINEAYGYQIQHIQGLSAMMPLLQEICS
Retinoic acid receptor RXR-alpha (Homo sapiens), sequence (P19793 whole entry, looked up): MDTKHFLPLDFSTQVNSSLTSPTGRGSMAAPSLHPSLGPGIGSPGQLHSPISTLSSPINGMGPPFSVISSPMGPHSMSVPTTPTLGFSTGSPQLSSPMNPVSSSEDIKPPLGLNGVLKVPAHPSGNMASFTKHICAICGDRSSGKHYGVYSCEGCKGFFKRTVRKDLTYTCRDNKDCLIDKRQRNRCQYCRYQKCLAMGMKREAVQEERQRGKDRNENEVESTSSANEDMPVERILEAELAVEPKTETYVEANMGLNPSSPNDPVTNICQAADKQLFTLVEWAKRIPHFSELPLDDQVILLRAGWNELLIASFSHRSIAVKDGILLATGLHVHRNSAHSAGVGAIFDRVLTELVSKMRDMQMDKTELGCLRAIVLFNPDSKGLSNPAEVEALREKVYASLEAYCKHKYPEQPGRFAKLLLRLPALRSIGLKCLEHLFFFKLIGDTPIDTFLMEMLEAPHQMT

C1CN2CCN1CC2
not listed: [15] | [16] | [17] | [18]
inactive: all other assays above

O=[N+]([O-])c1ccc(Oc2ccc(Cl)cc2Cl)cc1
43.9 µM (active) and inactive: [1]
54.8 µM (active) and inactive: [9]
active: [15] 0.696 µM
not listed: [2] | [3] | [18]
inactive: all other assays above

Nc1ccc(Br)cc1
not listed: [4] | [9] | [16] | [17] | [18]
inactive: all other assays above

[N-]=[N+]=[N-]
not listed: [2] | [3] | [16] | [17] | [18]
inactive: all other assays above

CC1OC(C)OC(C)O1 (stereo not given)
not listed: [2] | [3] | [8] | [9] | [11] | [18]
inactive: all other assays above

CCOC(=O)c1ccccc1C(=O)OCC
not listed: [11] | [15]
inactive: all other assays above

COC(=O)c1ccccc1C(=O)OC
38.8 µM (active) and inactive: [16]
not listed: [15]
inactive: all other assays above

O=S(=O)(c1ccc(Cl)cc1)c1cc(Cl)c(Cl)cc1Cl
active: [9] 30.6 µM and 27.3 µM
not listed: [2] | [11] | [15] | [16] | [17] | [18]
inactive: all other assays above

CCCCN(CCCC)SN(C)C(=O)Oc1cccc2c1OC(C)(C)C2
inactive: [18] | [4] | [5] | [6] | [7] | [8] | [10] | [11] | [12] | [14]

Oc1ccccc1Cl
not listed: [2] | [3] | [16] | [17] | [18]
inactive: all other assays above

COC(=O)c1ccccc1N
not listed: [2] | [3] | [15]
inactive: all other assays above

CON(C)C(=O)Nc1ccc(Cl)c(Cl)c1
active: [3] 24.3 µM | [9] 61.4 µM and 54.5 µM
not listed: [5] | [18]
inactive: all other assays above

CCOP(=S)(OCC)Oc1cnc2ccccc2n1
inactive and 30.6 µM (active): [9]
not listed: [15] | [16] | [17] | [18]
inactive: all other assays above

CCCN(CCC)c1c([N+](=O)[O-])cc(C(F)(F)F)cc1[N+](=O)[O-]
active: [11] 10.8 µM and 12.2 µM
not listed: [2] | [3] | [15] | [16] | [17] | [18]
inactive: all other assays above

ClCc1cccnc1
not listed: [2] | [3] | [16] | [17] | [18]
inactive: all other assays above

CC(C)=C[C@@H]1[C@@H](C(=O)OCc2coc(Cc3ccccc3)c2)C1(C)C
17.2 µM (active) and inactive: [9]
not listed: [15] | [16] | [17]
inactive: all other assays above

c1ccc2c(c1)oc1ccccc12
not listed: [2] | [3] | [5] | [15] | [16] | [17]
inactive: all other assays above

CC(=O)C=C(C)C
not listed: [2] | [18]
inactive: all other assays above

C[C@]12CC[C@H]3[C@@H](CC[C@@]45O[C@@H]4C(O)=C(C#N)C[C@]35C)[C@@H]1CC[C@@H]2O
not listed: [2] | [3] | [15] | [16] | [17] | [18]
inactive: all other assays above
